In general, AC50 refers to the concentration at which the activity in the assay is half-maximal.

Results filed as inconclusive are left out. Calls of active or inactive are those of the source. The calls were made as follows: active = hit-call score of the fitted dose curve at least 0.9, where 1 is the maximum; inconclusive = response in the unintended direction; inactive = score below 0.9.

Assay [1] addresses human Casein Kinase 1-delta (CK1D), CSNK1D (gene 1453) (UniProt P48730). In words: NVS_ENZ_hCK1D: NovaScreen (NVS) Enzymatic Assay for human Casein Kinase 1-delta (CK1D) (AID 2283148). The procedure, abridged: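 Recombinant human CK1-delta, cell-free; fluorescent substrate with electrophoretic mobility-shift separation of product, read 1 h after dosing. Single 25 uM duplicate screen, then concentration-response up to 50 uM; loss of signal vs DMSO.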

Assay [2] addresses human Esterase Plasma (ES), BCHE (gene 590) (UniProt P06276). The assay is described as follows: NVS_ENZ_hES: NovaScreen (NVS) Enzymatic Assay for human Esterase Plasma (ES) (AID 2283157). The essentials:
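Human plasma-derived enzyme, cell-free, colorimetric readout at 0.25 h. Primary screen 25 uM in duplicate; hits (e.g. ≥30% inhibition) rerun singleton up to 50 uM. DMSO = negative control/baseline.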

Another assay concerns the target CDK2 (gene 1017) (UniProt P24941). In words: NVS_ENZ_hCDK2: NovaScreen (NVS) Enzymatic Assay for human Cyclin-Cependent Kinase 2 (CDK2) (AID 2283144). The procedure, abridged:
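Compounds screened in duplicate at 25 uM, then in singleton concentration-response to a maximum of 50 uM, against recombinant CDK2; kinase activity read 1 hr after dosing by fluorescence with mobility-shift separation of substrate and product.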

Assay [3] deals with human Colony Stimulating Factor 1 Receptor (CSF1R), CSF1R (gene 1436) (UniProt P07333). The assay is described as follows: NVS_ENZ_hCSF1R: NovaScreen (NVS) Enzymatic Assay for human Colony Stimulating Factor 1 Receptor (CSF1R) (AID 2283150). The procedure, abridged: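 Compounds screened in duplicate at 25 uM, then concentration-response (top 50 uM) for those passing threshold such as 30% inhibition; recombinant CSF1R activity measured 1 h post-dosing via fluorescent substrate/product mobility-shift separation, loss of signal versus DMSO.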

Assay [4] deals with human Dual Specificity Protein Phosphatase 3 (DUSP3), DUSP3 (gene 1845) (UniProt P51452). The assay is described as follows: NVS_ENZ_hDUSP3: NovaScreen (NVS) Enzymatic Assay for human Dual Specificity Protein Phosphatase 3 (DUSP3) (AID 2283152). The procedure, abridged: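 Cell-free fluorescence-intensity enzyme activity assay with recombinant protein and substrate; loss of signal fitted relative to DMSO baseline. Primary screen in duplicate at 25 uM, actives then run in concentration series; measured 0 h after dosing.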

The target in assay [5] is human Ephrin type-A Receptor 1 (EphA1), EPHA1 (gene 2041) (UniProt P21709). The assay is described as follows: NVS_ENZ_hEphA1: NovaScreen (NVS) Enzymatic Assay for human Ephrin type-A Receptor 1 (EphA1) (AID 2283158).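 Also: activity is signal loss versus DMSO meaning EphA1 kinase inhibition.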 The procedure, abridged: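 Recombinant kinase, fluorescent substrate, mobility-shift separation, fluorescence read at 1 h. Single-point duplicates at 25 uM; hits (e.g., ≥30% inhibition) run singleton concentration-response, max 50 uM. DMSO = negative control/baseline.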

Assay [6] addresses human Caspase 8 (CASP8), CASP8 (gene 841) (UniProt Q14790). The assay is described as follows: NVS_ENZ_hCASP8: NovaScreen (NVS) Enzymatic Assay for human Caspase 8 (CASP8) (AID 2283146). The essentials: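 The primary screen tested compounds in duplicate at a single 25 uM concentration, with actives followed up in concentration series. Activity of recombinant (E. coli) protease was measured by fluorescence 1 h post-dose, as signal loss against DMSO.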

Assay [7] concerns the target human FYN Proto-Oncogene, Src family Tyrosine Kinase (Fyn), FYN (gene 2534) (UniProt P06241). The assay is described as follows: NVS_ENZ_hFyn: NovaScreen (NVS) Enzymatic Assay for human FYN Proto-Oncogene, Src family Tyrosine Kinase (Fyn) (AID 2283161). The essentials: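 Cell-free kinase activity read by fluorescence after mobility-shift separation of substrate and product, 1 h post-dose. Initial single concentration 25 uM in duplicate, then concentration-response follow-up; DMSO baseline.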

In assay [8] the target is Histone deacetylase 3 (Homo sapiens) (UniProt O15379). The assay is described as follows: NVS_ENZ_hHDAC3: NovaScreen (NVS) Enzymatic Assay for human Histone Deacetylase 3 (HDAC3) (AID 2283163). The procedure, abridged:
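Cell-free enzyme format: loss of fluorescent product after mobility-shift separation, 1 h incubation, recombinant human HDAC3. Single 25 uM duplicate screen first, then concentration series to a 50 uM top for hits; DMSO as baseline.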

The target of assay [9] is human Elastase, ELANE (gene 1991) (UniProt P08246). In words: NVS_ENZ_hElastase: NovaScreen (NVS) Enzymatic Assay for human Elastase (AID 2283153). The procedure, abridged: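 Concentration-response to 50 uM max, run singly for chemicals passing a threshold (e.g., 30% inhibition) in a duplicate 25 uM single-point screen. Neutrophil-derived human elastase, absorbance read-out of enzyme activity at 1.5 h; DMSO baseline.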
human Elastase, ELANE (gene 1991), sequence (P08246 whole entry, looked up): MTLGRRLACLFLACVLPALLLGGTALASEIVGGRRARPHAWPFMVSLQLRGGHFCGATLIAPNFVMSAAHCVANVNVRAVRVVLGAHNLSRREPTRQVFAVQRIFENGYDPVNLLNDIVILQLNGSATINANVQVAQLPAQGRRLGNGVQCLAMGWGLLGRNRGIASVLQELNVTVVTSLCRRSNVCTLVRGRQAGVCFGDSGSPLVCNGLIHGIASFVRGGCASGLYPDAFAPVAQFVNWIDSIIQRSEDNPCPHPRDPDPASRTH

human Esterase Plasma (ES), BCHE (gene 590), sequence (P06276 whole entry, looked up): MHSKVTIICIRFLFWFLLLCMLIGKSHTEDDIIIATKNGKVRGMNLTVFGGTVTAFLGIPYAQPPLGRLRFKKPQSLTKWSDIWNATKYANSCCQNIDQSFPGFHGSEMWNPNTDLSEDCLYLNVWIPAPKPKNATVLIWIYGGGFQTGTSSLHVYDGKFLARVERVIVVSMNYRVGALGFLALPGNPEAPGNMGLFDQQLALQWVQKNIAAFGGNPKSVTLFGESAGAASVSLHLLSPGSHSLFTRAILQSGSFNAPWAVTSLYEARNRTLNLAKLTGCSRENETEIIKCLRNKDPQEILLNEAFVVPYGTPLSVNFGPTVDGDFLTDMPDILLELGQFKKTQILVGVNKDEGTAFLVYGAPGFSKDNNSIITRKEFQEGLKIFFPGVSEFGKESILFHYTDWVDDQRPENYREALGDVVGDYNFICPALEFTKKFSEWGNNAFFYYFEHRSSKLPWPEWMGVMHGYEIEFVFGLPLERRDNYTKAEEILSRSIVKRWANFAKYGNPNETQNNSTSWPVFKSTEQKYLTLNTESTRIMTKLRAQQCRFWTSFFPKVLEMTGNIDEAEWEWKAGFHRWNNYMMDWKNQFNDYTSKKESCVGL
Histone deacetylase 3 (Homo sapiens), sequence (O15379 whole entry, looked up): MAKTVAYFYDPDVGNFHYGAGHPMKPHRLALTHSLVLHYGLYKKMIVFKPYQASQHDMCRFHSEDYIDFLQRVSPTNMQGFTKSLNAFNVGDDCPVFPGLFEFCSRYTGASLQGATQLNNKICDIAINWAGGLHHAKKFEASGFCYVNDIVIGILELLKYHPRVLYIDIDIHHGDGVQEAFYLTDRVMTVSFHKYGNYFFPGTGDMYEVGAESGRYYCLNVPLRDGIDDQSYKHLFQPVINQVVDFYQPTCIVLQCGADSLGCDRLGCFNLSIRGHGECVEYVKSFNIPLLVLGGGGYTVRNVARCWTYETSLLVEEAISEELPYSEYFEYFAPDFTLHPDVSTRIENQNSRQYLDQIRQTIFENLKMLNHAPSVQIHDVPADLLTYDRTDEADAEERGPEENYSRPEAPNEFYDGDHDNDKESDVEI
human Colony Stimulating Factor 1 Receptor (CSF1R), CSF1R (gene 1436), sequence (P07333 whole entry, looked up): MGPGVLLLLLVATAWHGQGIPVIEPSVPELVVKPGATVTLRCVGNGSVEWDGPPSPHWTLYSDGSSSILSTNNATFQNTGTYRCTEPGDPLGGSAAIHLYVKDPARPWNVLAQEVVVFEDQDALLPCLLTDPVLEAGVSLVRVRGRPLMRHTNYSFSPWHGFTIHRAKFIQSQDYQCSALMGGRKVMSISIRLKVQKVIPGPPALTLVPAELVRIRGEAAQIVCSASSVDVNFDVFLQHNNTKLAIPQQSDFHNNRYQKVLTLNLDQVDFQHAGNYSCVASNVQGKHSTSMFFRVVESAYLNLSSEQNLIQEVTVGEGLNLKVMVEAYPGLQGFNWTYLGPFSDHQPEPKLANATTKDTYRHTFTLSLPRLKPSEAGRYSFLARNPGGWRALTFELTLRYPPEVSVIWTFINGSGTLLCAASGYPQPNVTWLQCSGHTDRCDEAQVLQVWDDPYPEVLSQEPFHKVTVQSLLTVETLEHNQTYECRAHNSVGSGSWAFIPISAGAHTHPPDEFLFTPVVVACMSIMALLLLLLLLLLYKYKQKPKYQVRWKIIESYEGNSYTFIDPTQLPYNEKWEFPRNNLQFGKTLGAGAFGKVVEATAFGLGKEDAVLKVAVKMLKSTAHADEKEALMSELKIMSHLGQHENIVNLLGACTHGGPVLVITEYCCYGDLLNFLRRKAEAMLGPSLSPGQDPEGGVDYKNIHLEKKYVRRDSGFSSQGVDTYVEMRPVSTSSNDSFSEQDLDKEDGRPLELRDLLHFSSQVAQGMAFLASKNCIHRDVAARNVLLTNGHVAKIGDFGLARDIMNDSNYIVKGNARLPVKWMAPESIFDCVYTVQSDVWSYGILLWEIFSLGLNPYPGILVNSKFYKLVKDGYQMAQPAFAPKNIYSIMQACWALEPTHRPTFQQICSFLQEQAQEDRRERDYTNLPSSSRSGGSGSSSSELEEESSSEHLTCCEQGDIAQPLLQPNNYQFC
human Casein Kinase 1-delta (CK1D), CSNK1D (gene 1453), sequence (P48730 whole entry, looked up): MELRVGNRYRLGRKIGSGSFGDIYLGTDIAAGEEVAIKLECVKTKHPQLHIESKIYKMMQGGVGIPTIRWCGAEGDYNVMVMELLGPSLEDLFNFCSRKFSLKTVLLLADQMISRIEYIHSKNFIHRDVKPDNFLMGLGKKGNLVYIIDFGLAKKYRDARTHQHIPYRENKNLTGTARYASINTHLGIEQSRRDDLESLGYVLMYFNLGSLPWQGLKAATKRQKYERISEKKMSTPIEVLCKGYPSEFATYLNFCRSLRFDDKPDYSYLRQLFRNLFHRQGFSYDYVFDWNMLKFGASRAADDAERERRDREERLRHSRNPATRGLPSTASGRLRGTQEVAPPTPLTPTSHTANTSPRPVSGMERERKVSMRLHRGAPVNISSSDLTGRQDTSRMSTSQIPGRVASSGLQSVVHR
human Ephrin type-A Receptor 1 (EphA1), EPHA1 (gene 2041), sequence (P21709 whole entry, looked up): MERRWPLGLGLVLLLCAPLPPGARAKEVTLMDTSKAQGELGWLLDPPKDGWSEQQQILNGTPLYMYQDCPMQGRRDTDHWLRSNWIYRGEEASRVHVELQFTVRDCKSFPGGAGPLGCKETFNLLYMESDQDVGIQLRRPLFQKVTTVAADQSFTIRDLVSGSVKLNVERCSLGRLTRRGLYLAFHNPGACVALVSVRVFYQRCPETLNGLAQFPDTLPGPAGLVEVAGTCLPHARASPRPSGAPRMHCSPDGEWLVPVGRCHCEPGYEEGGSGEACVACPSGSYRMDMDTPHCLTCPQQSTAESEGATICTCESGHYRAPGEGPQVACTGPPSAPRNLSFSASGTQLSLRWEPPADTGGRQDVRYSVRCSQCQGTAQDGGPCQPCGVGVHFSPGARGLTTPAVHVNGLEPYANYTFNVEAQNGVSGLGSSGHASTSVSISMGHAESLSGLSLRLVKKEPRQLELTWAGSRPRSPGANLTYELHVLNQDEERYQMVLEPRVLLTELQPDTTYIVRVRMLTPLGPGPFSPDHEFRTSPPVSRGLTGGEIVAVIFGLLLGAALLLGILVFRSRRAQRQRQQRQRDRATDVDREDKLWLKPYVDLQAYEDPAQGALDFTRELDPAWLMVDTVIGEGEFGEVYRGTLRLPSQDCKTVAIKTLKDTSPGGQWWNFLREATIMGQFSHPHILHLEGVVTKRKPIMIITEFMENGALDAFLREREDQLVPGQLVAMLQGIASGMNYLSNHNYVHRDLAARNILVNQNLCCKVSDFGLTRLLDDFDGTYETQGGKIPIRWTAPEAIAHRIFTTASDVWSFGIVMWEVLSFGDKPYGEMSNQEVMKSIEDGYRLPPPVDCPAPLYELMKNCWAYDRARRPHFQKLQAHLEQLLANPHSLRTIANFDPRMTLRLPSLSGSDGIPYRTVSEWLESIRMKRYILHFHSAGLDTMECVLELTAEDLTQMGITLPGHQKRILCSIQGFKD
human Caspase 8 (CASP8), CASP8 (gene 841), sequence (Q14790 whole entry, looked up): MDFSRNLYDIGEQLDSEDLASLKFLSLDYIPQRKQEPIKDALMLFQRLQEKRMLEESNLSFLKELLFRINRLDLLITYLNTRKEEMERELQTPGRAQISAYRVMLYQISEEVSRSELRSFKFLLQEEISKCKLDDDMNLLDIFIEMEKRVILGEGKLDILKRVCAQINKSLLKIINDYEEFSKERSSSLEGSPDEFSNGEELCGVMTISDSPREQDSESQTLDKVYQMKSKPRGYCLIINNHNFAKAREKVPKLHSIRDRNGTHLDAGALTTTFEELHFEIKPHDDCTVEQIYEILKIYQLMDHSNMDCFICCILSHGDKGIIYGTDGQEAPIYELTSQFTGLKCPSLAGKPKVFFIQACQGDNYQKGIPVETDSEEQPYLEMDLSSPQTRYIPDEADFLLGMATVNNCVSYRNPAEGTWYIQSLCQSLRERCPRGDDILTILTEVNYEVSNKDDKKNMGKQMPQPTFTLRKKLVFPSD
human Dual Specificity Protein Phosphatase 3 (DUSP3), DUSP3 (gene 1845), sequence (P51452 whole entry, looked up): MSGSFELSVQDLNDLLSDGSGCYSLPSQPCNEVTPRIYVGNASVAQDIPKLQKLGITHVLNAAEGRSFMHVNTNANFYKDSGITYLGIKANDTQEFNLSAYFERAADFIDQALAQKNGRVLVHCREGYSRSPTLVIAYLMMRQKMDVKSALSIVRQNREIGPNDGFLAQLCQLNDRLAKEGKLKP
human FYN Proto-Oncogene, Src family Tyrosine Kinase (Fyn), FYN (gene 2534), sequence (P06241 whole entry, looked up): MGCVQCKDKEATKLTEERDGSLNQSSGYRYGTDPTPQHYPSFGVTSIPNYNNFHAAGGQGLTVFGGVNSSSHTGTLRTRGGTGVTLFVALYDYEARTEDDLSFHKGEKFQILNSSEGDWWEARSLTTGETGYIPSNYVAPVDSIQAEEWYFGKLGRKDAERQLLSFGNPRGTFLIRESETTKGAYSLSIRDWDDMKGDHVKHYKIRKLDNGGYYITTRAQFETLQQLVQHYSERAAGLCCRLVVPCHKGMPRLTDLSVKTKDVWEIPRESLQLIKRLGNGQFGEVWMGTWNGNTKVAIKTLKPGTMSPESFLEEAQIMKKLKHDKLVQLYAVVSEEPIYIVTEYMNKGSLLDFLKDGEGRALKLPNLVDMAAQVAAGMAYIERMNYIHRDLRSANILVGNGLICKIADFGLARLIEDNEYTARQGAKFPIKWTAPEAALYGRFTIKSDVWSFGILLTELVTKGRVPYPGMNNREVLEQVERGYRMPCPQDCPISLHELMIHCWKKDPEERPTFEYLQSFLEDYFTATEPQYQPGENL

For the molecule `CCOC(=O)COc1ccc2c(c1)CC(NCC(O)c1cccc(Cl)c1)CC2` (centres undefined), the outcome in assay [1] was inactive. Further, the AC50 in assay [2] was 10.9 µM (active).

On to `O=C(O)c1cc(N=Nc2ccc(S(=O)(=O)Nc3ccccn3)cc2)ccc1O`, for which the call (with CDK2 (gene 1017); in assay [3]; in assay [5]) was inactive. Further, in assay [4], the AC50 is 14 µM (active).

As for `COCCOCCOCCOC`, the molecule was called inactive in assay [6].

For the molecule `CC[C@H](C)C(=O)O[C@H]1C[C@@H](C)C=C2C=C[C@H](C)[C@H](CC[C@@H]3C[C@@H](O)CC(=O)O3)[C@H]21`, the molecule was classed as inactive in assay [6].

In the case of `CN(C)c1ccc(N=NS(=O)(=O)O)cc1`, the call in [1], in assay [3] and in [5] was inactive.

For the molecule `Cc1ccc(N)cc1O`, the result in assay [1], in assay [3], in assay [5], in assay [7] and in assay [8] was inactive.

As to `Cc1ccc(C)c(O)c1`, in assay [6], the result was inactive.

On to `O=C(O)c1cccc(N(Cc2cccnc2)c2ccc(OC(F)F)c(OC(F)F)c2)c1`, for which, in assay [1], the AC50 was 10.9 µM (active).

With `CCNc1ccccc1`, the molecule was called inactive in assay [6].

Consider `C1=CCCC=CCCC=CCC1`, for which the result in assay [1] was inactive.

In the case of `O=C(O)CCN(C1(C(=O)NO)CCCC1)S(=O)(=O)c1ccc(Oc2ccc(F)cc2)cc1`, in assay [1], the outcome was inactive.

For the molecule `CC(C)c1cccc(C(C)C)c1N1C(=O)c2ccc(O)cc2C1=O`, in [6], the molecule was classed as inactive.

Turning to `Cn1c(=O)cc(Oc2ccc(F)cc2F)c2cnc(NCC(C)(C)O)nc21`, the AC50 in assay [1] was 0.0119 µM (active).

Regarding `C=CCCCCCCCCC(=O)O`, the result with CDK2 (gene 1017) was inactive.

Regarding `Cn1c(=O)c2c(ncn2C)n(C)c1=O`, the molecule was classed as inactive in [1].

Turning to `Cc1[nH]cnc1C[C@H]1CCc2c(C)c3ccccc3n2C1=O`, the AC50 in assay [1] was 13.9 µM (active); in [2] it was 14.4 µM (active).

Take `COc1ccc2sc(C(=O)Nc3nnn[nH]3)c(OC(C)C)c2c1`: the results for the AC50 (with CDK2 (gene 1017); in assay [1]) were 10.1 µM (active) and 0.385 µM (active), respectively. The molecule was called inactive in assay [3], in assay [9] and in assay [5].

Take `Nc1nc2ncc(CNc3ccc(C(=O)N[C@@H](CCC(=O)O)C(=O)O)cc3)nc2c(=O)[nH]1`: the AC50 in [1] is 11.4 µM (active).

As to `CC(C)CCO`, the molecule was called inactive in assay [6] and in assay [5].

Consider `O=C(O)c1cccc(Oc2ccccc2)c1`, for which the outcome in assay [1] was inactive.

Regarding `CCC(C)(C)C(=O)O[C@H]1C[C@@H](C)C=C2C=C[C@H](C)[C@H](CC[C@@H]3C[C@@H](O)CC(=O)O3)[C@H]21`, in [4], the AC50 is 12.1 µM (active). Besides, the molecule was classed as inactive in assay [9] and in assay [2].

In the case of `CCCCC(CC)COC(=O)c1ccc(C(=O)OCC(CC)CCCC)cc1` (centres undefined), the result in assay [9] was inactive.

In the case of `CC[C@H]1CC[C@H](NCc2cc3c(cc2OC)[C@H]2C[C@H]2C(=O)N3C)[C@H](c2ccccc2)N1`, the AC50 in [2] was 17.3 µM (active).

In the case of `CNS(=O)(=O)c1cc(C(=O)N2CCC(CCN3C4CCC3CC(n3c(C)nc5ccccc53)C4)(c3cccc(F)c3)CC2)c(Cl)cc1F` (centres undefined), the AC50 in [3] is 39.1 µM (active); in assay [9], 8.03 µM (active). Moreover, the molecule was called inactive in assay [5].

For the molecule `CCCCC(CC)COC(=O)CCCCCCCCC(=O)OCC(CC)CCCC` (centres undefined), the AC50 in assay [9] was 23.4 µM (active).

As for `C[C@](N)(Cc1ccc(O)c(O)c1)C(=O)O`, in assay [3], the molecule was classed as inactive.

With `CCN(C(=O)c1cc(C)cc(OC[C@H](C)Nc2ccncc2)c1)C(C)C`, the outcome in [3] was inactive. Besides, in assay [2], the AC50 was 11.8 µM (active).

`CC/C(=C\C(=N/O)C(N)=O)C(C)[N+](=O)[O-]` (centres undefined): in assay [5], the result was inactive.

On to `O=C(O)CC(O)C(=O)O` (centres undefined), for which the molecule was classed as inactive in assay [2] and in assay [8].

As to `CCn1nc(Cc2ccccc2)cc1C1CCN(C[C@H]2C[C@H](N(C)[C@@H](C(=O)O)C(C)C)C[C@@H]2c2cccc(F)c2)CC1`, in assay [2], the AC50 is 13 µM (active).

Consider `COC(=O)c1c(Cl)c(Cl)c(C(=O)OC)c(Cl)c1Cl`, for which the molecule was called inactive in assay [2].

For `O=C(OC[C@H]1O[C@@H](OC(=O)c2cc(O)c(O)c(OC(=O)c3cc(O)c(O)c(O)c3)c2)[C@H](OC(=O)c2cc(O)c(O)c(OC(=O)c3cc(O)c(O)c(O)c3)c2)[C@@H](OC(=O)c2cc(O)c(O)c(OC(=O)c3cc(O)c(O)c(O)c3)c2)[C@@H]1OC(=O)c1cc(O)c(O)c(OC(=O)c2cc(O)c(O)c(O)c2)c1)c1cc(O)c(O)c(OC(=O)c2cc(O)c(O)c(O)c2)c1`, the half-maximal activity concentration (AC50) in assay [4] was 3.95 µM (active); in [9], 0.0537 µM (active).

With `COc1ccc(-n2nc(C(F)F)cc2-c2ccc(S(C)=O)cc2)cc1` (centres undefined), the outcome in [3] was inactive.

Regarding `CCCN(C1CCN(C(=O)C2CCNCC2)CC1)[C@@H]1CCc2ccc(OC)cc2C1`, the outcome in assay [2] was inactive.

With `Oc1ccc2c(c1)-c1ccccc1C2`, in assay [9], the AC50 is 23 µM (active). Also, in assay [2], the outcome was inactive.

As for `CCOc1cccc(-n2cc(C(=O)N3CCN(c4cc(C(=O)O)c5ccccc5c4)CC3)nc2-c2ccc(C)cc2)c1`, the AC50 in assay [9] is 6.63 µM (active).

For `COc1ccc(/C=C/S(=O)(=O)NC(=O)c2ccc(C)cc2Cl)cc1`, the concentration at half-maximal activity (AC50) in [1] is 30.5 µM (active). Besides, the molecule was called inactive in assay [5].

As for `Nc1ccc(Nc2ccccc2)cc1`, the figures for the AC50 in [4] and in [2] were 7.11 µM (active) and 29.8 µM (active), respectively.

As for `COc1cccc(-c2ccc(/C=C\CN3CCCCCC3)cc2Cl)c1`, the AC50 in assay [2] was 1.78 µM (active).

As for `COCCOc1cc2cc(C(=O)NC3CCN(C(C)C)CC3)n(CC(=O)Nc3ccc(Cl)cn3)c2cn1`, the result in assay [3] and in [8] was inactive. Also, the AC50 in [2] was 23.3 µM (active).

On to `CCc1cc(SCc2sc(-c3ccc(C(F)(F)F)cc3)nc2CN2CCN(c3ccc(OC)cc3)CC2)ccc1OCC(=O)O`, for which the AC50 in assay [9] was 2.7 µM (active).
